Laboratory results as given in PubChem BioAssay AID1159580 (chemical genetic matrix, 2015).
Out of some 5,500 compounds screened, about 2,000 (36%) were called active. Inconclusive results (about 18%) are left out. Rule as the data show it: active = normalized growth mostly below about 0.91 (no sharp cut-off); inconclusive = no clear call, values can overlap the other calls; inactive = mostly above about 0.92. Some of the results follow.

Experiment: chemical genetic growth profiling, strain panel (AID 1159580);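 also: tested at 20 µM; growth read once vehicle control cultures reached saturation at 30 °C; 1 = growth at the plate median or of vehicle wells; lower values mean less growth of the strain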
Details: S. cerevisiae deletion strains, growth OD

Measured: normalized growth

O=c1ccc2c(O)c3ccoc3cc2o1
inactive: locus YAL021C, strain ccr4, hits give low values 0.992 | locus YAL026C, strain drs2, hits give low values 0.974 | locus YAL030W, strain snc1, hits give low values 0.989 | locus YBL061C, strain skt5, hits give low values 0.982 | locus YBR009C, strain hhf1, hits give low values 0.977 | locus YBR023C, strain chs3, hits give low values 0.987 | locus YBR171W, strain sec66, hits give low values 0.983 | locus YBR231C, strain swc5, hits give low values 0.989 | locus YBR279W, strain paf1, hits give low values 0.984 | locus YCL011C, strain gbp2, hits give low values 0.989 | locus YCL016C, strain dcc1, hits give low values 0.986 | locus YCL069W, strain vba3, hits give low values 0.98 | locus YCR088W, strain abp1, hits give low values 0.967 | locus YDL005C, strain med2, hits give low values 0.986 | locus YDL040C, strain nat1, hits give low values 0.99 | locus YDR001C, strain nth1, hits give low values 0.977 | locus YDR069C, strain doa4, hits give low values 0.986 | locus YDR137W, strain rgp1, hits give low values 1.01 | locus YDR159W, strain sac3, hits give low values 0.997 | locus YDR195W, strain ref2 0.957 | locus YDR297W, strain sur2, hits give low values 0.987 | locus YDR334W, strain swr1, hits give low values 0.947 | locus YDR335W, strain msn5, hits give low values 0.994 | locus YDR392W, strain spt3, hits give low values 0.98 | locus YEL003W, strain gim4, hits give low values 0.984 | locus YEL037C, strain rad23, hits give low values 0.984 | locus YEL061C, strain CIN8 (second series), hits give low values 0.965 | locus YER015W, strain faa2, hits give low values 0.993 | locus YER016W, strain bim1, hits give low values 0.994 | locus YER111C, strain swi4, hits give low values 0.995 | locus YER155C, strain BEM2 (second series), hits give low values 0.997 | locus YFR010W, strain ubp6, hits give low values 0.968 | locus YGL167C, strain pmr1, hits give low values 0.986 | locus YGL173C, strain kem1, hits give low values 0.992 | locus YGL227W, strain vid30, hits give low values 0.981 | locus YGL240W, strain doc1, hits give low values 0.99 | locus YGL253W, strain hxk2, hits give low values 0.997 | locus YHR013C, strain ard1, hits give low values 0.956 | locus YHR027C, strain rpn1, hits give low values 0.998 | locus YHR030C, strain SLT2, hits give low values 0.997 | locus YHR079C, strain IRE1, hits give low values 0.985 | locus YHR142W, strain chs7, hits give low values 0.975 | locus YJL092W, strain hpr5, hits give low values 0.983 | locus YJL095W, strain BCK1 (second series), hits give low values 0.972 | locus YJL095W, strain BCK1, hits give low values 0.991 | locus YJL115W, strain asf1, hits give low values 0.965 | locus YJL129C, strain trk1, hits give low values 0.978 | locus YJL154C, strain vps35, hits give low values 0.966 | locus YJL164C, strain tpk1, hits give low values 0.992 | locus YJL166W, strain qcr8, hits give low values 0.963 | locus YJL187C, strain SWE1, hits give low values 0.988 | locus YJR066W, strain TOR1, hits give low values 0.935 | locus YKL160W, strain elf1, hits give low values 0.993 | locus YKR026C, strain gcn3, hits give low values 0.986 | locus YKR091W, strain srl3, hits give low values 0.984 | locus YLL001W, strain dnm1, hits give low values 0.982 | locus YLL026W, hits give low values 0.993 | locus YLL041C, strain sdh2, hits give low values 0.981 | locus YLR027C, strain aat2, hits give low values 0.976 | locus YLR113W, strain HOG1, hits give low values 1 | locus YLR221C, strain rsa3, hits give low values 0.984 | locus YLR258W, strain gsy2, hits give low values 0.987 | locus YLR262C, strain YPT6 (second series), hits give low values 1.01 | locus YLR320W, strain mms22, hits give low values 1.01 | locus YLR342W, strain FKS1, hits give low values 0.984 | locus YLR357W, strain rsc2, hits give low values 0.975 | locus YLR370C, strain arc18, hits give low values 0.984 | locus YLR384C, strain iki3, hits give low values 0.992 | locus YML120C, strain ndi1, hits give low values 0.97 | locus YMR058W, strain fet3, hits give low values 0.98 | locus YMR125W, strain sto1, hits give low values 0.983 | locus YMR129W, hits give low values 0.976 | locus YMR205C, strain PFK2, hits give low values 0.975 | locus YMR231W, strain pep5, hits give low values 0.981 | locus YNL071W, strain lat1, hits give low values 0.979 | locus YNL183C, strain NPR1, hits give low values 0.944 | locus YNL209W, strain ssb2, hits give low values 0.975 | locus YNL248C, strain rpa49, hits give low values 0.941 | locus YNL322C, strain KRE1 (second series), hits give low values 0.984 | locus YNR049C, strain mso1, hits give low values 0.996 | locus YOR001W, strain rrp6, hits give low values 0.975 | locus YOR070C, strain gyp1, hits give low values 0.992 | locus YOR080W, strain dia2, hits give low values 0.987 | locus YOR083W, strain WHI5, hits give low values 0.989 | locus YOR106W, strain vam3, hits give low values 0.977 | locus YOR231W, strain MKK1, hits give low values 0.996 | locus YOR265W, strain rbl2, hits give low values 0.973 | locus YOR270C, strain vph1, hits give low values 0.904 | locus YOR290C, strain snf2, hits give low values 0.991 | locus YPL051W, strain arl3, hits give low values 1.01 | locus YPL078C, strain atp4, hits give low values 0.974 | locus YPL106C, strain sse1, hits give low values 0.978 | locus YPL240C, strain hsp82, hits give low values 0.983 | locus YPL256C, strain CLN2, hits give low values 0.978
